Rows were chosen to be rich in hits. Some 3.1% of all compounds tested hit in one or more screens of this group.
MEKK2wt PB1 HTS: modulators of MEK5 binding to wildtype MEKK2, primary screen, biochemical, multiplex bead flow cytometry, Alexa488-MEK5 | Mitogen-activated protein kinase kinase kinase 2 (Homo sapiens), Q9Y2U5 | Alexa488-MEK5 binding to MEKK2 WT; actives lie on both sides | binding response (% of control), % at 10 µM | actives 1.1% (n = 290,000) | AID 1531, 2009; in the data active = binding response below about 67% or above about 130%
UBC13 polyUb: UBC13 polyubiquitin chain formation inhibitors, primary screen, biochemical, TR-FRET, uHTS. AID 485273, 2010. actives 0.47% (n = 330,000). Ubiquitin-conjugating enzyme E2 N (Homo sapiens), P61088. inhibition, % at 20 µM; in the data active = inhibition above about 45%, passing the limit was not always enough
Target sequence (P61088 whole entry, looked up): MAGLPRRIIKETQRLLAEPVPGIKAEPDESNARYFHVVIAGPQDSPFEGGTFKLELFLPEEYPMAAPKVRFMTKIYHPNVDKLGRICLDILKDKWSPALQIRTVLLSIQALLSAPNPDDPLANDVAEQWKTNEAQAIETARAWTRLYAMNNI
MEKK3 PB1 HTS: modulators of MEKK3-MEK5 PB1 binding, primary screen, biochemical, wildtype MEKK3, multiplex bead flow cytometry, Alexa488-MEK5; bead-based flow cytometry, Alexa488-MEK5 binding to MEKK3; actives lie on both sides; 0 = blocked by unlabeled MEK5, 100 = vehicle; actives 1.4% (n = 290,000); Mitogen-activated protein kinase kinase kinase 3 (Homo sapiens), Q99759; binding response (% of control), % at 10 µM;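 active = binding response more than 3 SD above or below the average of its plate-row segment, actives on both sides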;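 also: Alexa488 bead fluorescence after subtracting the streptavidin-only scavenger bead signal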
ATG4B inh: ATG4B protease inhibitors, primary screen, biochemical, fluorescence, uHTS. Cysteine protease ATG4B (Homo sapiens), Q9Y4P1. ATG4B cleavage of LC3-PLA2, NBD-HPC fluorescence, 1 h. inhibition, % at 8.33 µM. actives 0.51% (n = 340,000). AID 504462, 2011; in the data active = inhibition above about 40%
Target sequence (Q9Y4P1 whole entry, looked up): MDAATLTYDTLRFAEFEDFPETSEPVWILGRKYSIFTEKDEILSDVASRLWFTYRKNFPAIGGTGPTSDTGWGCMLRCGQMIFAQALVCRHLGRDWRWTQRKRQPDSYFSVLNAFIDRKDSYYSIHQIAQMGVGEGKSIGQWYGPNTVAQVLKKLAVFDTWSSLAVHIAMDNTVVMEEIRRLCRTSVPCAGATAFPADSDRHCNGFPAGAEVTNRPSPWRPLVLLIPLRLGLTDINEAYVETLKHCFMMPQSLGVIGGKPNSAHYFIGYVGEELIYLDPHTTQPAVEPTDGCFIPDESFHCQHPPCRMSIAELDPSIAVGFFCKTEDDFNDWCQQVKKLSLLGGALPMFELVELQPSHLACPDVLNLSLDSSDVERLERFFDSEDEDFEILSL
PREPL inh: PREPL enzyme inhibitors, primary screen, biochemical, fluorescence polarization. inhibition, % at 5.96 µM. AID 2751, 2010. actives 0.68% (n = 320,000). recombinant PREPL, fluorescence polarization activity-based probe; in the data active = inhibition above about 43%;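 also: 0% = enzyme with DMSO and 100% = wells lacking enzyme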
MEKK2 mut-MEK5: MEK5 binding signal on mutant MEKK2 PB1, primary screen, biochemical, multiplex bead flow cytometry, Alexa488-MEK5; percent response, % at 10 µM; actives 0.35% (n = 290,000); AID 1530, 2009; Alexa488-MEK5 binding to MEKK2 mutant; in the data active = percent response above about 24%, passing the limit was not always enough
* marks the source's active call; other numbers are inactive results; x = not tested or not shown; [ ] = dose if it differs, or a comment.

SMILES	MEKK2wt PB1 HTS	UBC13 polyUb	MEKK3 PB1 HTS	ATG4B inh	PREPL inh	MEKK2 mut-MEK5
COc1ccc(N=C2O/C(=C/c3sc(=S)n(CC4CCCO4)c3O)N=C2C#N)cc1 (stereo unspecified)	33.0*	-22.5	98.0	2.3	6.0	6.0
Cc1cc(NC(=O)c2cc([N+](=O)[O-])cc([N+](=O)[O-])c2)n(-c2ccccc2)n1	30.0*	x	103.0	10.2	15.0	8.0
CCCNC(=O)c1ccc(N2CCC3(CC2)CC(c2ccccc2)=NO3)c(NC(=O)Cc2ccc(F)cc2)c1	90.0	-0.8	102.0	-9.4	34.9	-9.0
Cc1cc(C)nc(NC2=NCCN2C(=S)Nc2ccc(C)c(C)c2)n1	116.0	0.1	123.0	-1.7	1.1	15.0
CN(C)c1ccc(/C=C/C(=O)c2cc(Cl)ccc2O)cc1	-1.0*	x	90.0	-4.0	38.5	-10.0
CCN(CC)S(=O)(=O)c1ccc(N2CCN(C)CC2)c(NC(=O)Nc2ccc(C)cc2)c1	146.0*	14.9	106.0	-8.3	3.9	15.0
CCCc1nc(SCC(=O)NC2CC2)c2c(C)c(C)sc2n1	100.0	6.9	101.0	3.1	3.1	-1.0
O=C(CSc1ccsc1[N+](=O)[O-])N1CCN(c2ccc(Cl)cc2)CC1	108.0	-5.3	100.0	20.7	43.6*	5.0
Cc1c(N=Cc2cc(Br)cc(Br)c2O)cccc1C(=O)O	88.0	-6.5	89.0	45.9*	-4.7	-3.0
CCOc1ccccc1Nc1nc(-c2sc(NC(=O)c3ccccc3)nc2C)cs1	113.0	69.3*	104.0	x	11.3	5.0
CCN1CCN(S(=O)(=O)c2cc(OCC(=O)NC3CCCCC3)c(C)cc2Cl)CC1	3.0*[inhibitor]	-12.5	3.0*[inhibitor]	-10.1	13.3	-15.0
Cn1c(C(=O)NC2CC2)cc(=O)n(C)c1=O	101.0	-2.5	109.0	-4.2	-5.3	3.0
C#CCOCCOCCOCCNc1nc(N2CCN(C(=O)CCCCCCCCCCNC(=O)[C@H](CCCCN)n3cc(C)nn3)CC2)nc(N2CCN(C(=O)CCCCCCCCCCNC(=O)[C@H](CCCCN)n3cc(CCCC(=O)O)nn3)CC2)n1	x	113.6*	x	-14.2	25.5	x
Cc1ccc(C)c(OCc2cc(C(=O)NC3CCN(Cc4ccccc4)CC3)no2)c1	135.0*	40.5	106.0	23.4	-7.1	11.0
Cc1cc(C)n2ncc(/C(N)=N/OC(=O)Nc3ccccc3)c2n1	105.0	2.8	102.0	18.4	3.3	2.0
Cc1ccc(NC(=S)N/N=C/c2c(C)[nH]c3ccccc23)cc1	38.0*	22.6	110.0	-2.9	36.5	50.0
CCOC(=O)/C(=C/c1ccc(OC(=O)c2ccccc2)cc1)C(C)=O	4.0*	-3.8	97.0	8.2	16.0	11.0
O=C(COC(=O)/C=C/c1ccccc1)NC1CCCCCC1	x	0.0	x	-6.8	x	x
Cc1ccc(-n2c(N)c(C(=O)Nc3c(C)n(C)n(-c4ccccc4)c3=O)c3nc4ccccc4nc32)cc1C	88.0	-17.5	97.0	x	43.2*	-13.0
Cc1cccc2sc(N(CCCN(C)C)C(=O)c3ccc(C(=O)c4ccccc4)cc3)nc12	168.0*	29.0	106.0	31.0	-24.9	33.0*
Cc1c(C)c(C)c(C(=O)c2ccc(NC(=O)c3ccccc3C(=O)O)cc2)c(C)c1C	108.0	7.9	104.0	94.0*	-3.7	6.0
O=Cc1c(C(=O)O)n(CC(=O)O)c2ccccc12	106.0	8.0	134.0*	4.8	10.6	1.0
COC(=O)CCCC(=O)NC1CCCc2c1cnn2-c1ccc(F)cc1F (stereo unspecified)	106.0	3.0	99.0	14.8	-3.8	5.0
COc1cccc2cc(C(=O)N3CCc4ccccc43)c(=O)oc12	98.0	-5.5	102.0	-5.1	6.8	1.0
COCCCNC(=S)N1CCN(c2nc3ccccc3s2)CC1	92.0	4.1	92.0	-10.0	-16.9	-8.0
SMILES	MEKK2wt PB1 HTS	UBC13 polyUb	MEKK3 PB1 HTS	ATG4B inh	PREPL inh	MEKK2 mut-MEK5
CCN1/C(=C\C=C2\C(=O)N(c3ccccc3)C(=S)N2C)Sc2ccccc21	44.0*[inhibitor]	x	75.0*[inhibitor]	-3.2	x	-41.0
Cc1ccc(NC(=O)c2ccco2)c(NC(=O)c2ccccc2)c1	-12.0*[inhibitor]	-7.6	0.0*[inhibitor]	-2.5	1.9	-26.0
COc1ccc(-c2coc3cc4oc(=O)cc(-c5ccccc5)c4cc23)cc1F	106.0	-8.0	132.0*	2.3	-1.0	0.0
CN(Cc1cnccn1)C(=O)CC1C(=O)NCCN1Cc1c(F)cccc1Cl (stereo unspecified)	95.0	-13.8	99.0	0.9	4.3	-2.0
Cc1ccc2[nH]c3c(=O)n(CC(=O)NCCCN4CCN(c5ccc(F)cc5)CC4)ncc3c2c1	110.0	-0.6	104.0	1.1	-15.4	3.0
CC(C)c1ccc(NC2CCCN(C(=O)c3ccnc(Cl)c3)C2)cc1 (stereo unspecified)	100.0	-2.1	98.0	27.7	4.6	-2.0
O=C(O)CCC1c2cc3c4cc2OC2Oc5cc6c(cc51)C(CCC(=O)O)c1cc5c7cc1OC(O6)c1cc6cc(c1)Oc1cc(cc(C(=O)O)c1)Oc1cc8cc(c1)C(Oc1cc(c(cc1C5CCC(=O)O)C3CCC(=O)O)OC(O4)c1cc(cc(c1)Oc1cc(cc(C(=O)O)c1)O8)Oc1cc(cc(C(=O)O)c1)Oc1cc(cc2c1)Oc1cc(cc(C(=O)O)c1)O6)O7 (stereo unspecified)	x	121.8*	x	x	-74.2	x
O=c1c2c(-c3cccs3)csc2ncn1-c1ccccc1	15.0*	4.8	96.0	-4.8	0.4	19.0
CC(C(=O)O)N1C(=O)/C(=C/C=C/c2ccco2)SC1=S (stereo unspecified)	96.0	35.3	98.0	71.6*	12.0	-1.0
COc1ccc(-n2c(C)cc(C(=O)COC(=O)Cc3n[nH]c(=O)c4ccccc34)c2C)cc1	90.0	-5.1	88.0	-0.3	-21.9	-4.0
O=C1N[C@@H](c2ccccc2)COC(=O)[C@@H](Cc2ccc(F)cc2)C/C=C\C[C@H]1CC(=O)N(CCO)Cc1ccccc1	x	-9.2	x	-9.1	37.1	x
CCCCNC(=S)N1CCN(c2ccc(C(C)=O)cc2)CC1	106.0	-14.6	118.0	-4.2	7.6	6.0
O=C1NCCN1CCN1C(=O)c2ccccc2NC1c1ccccc1 (stereo unspecified)	101.0	22.1	103.0	-0.2	-0.3	7.0
C#CCOCCOCCOCCNc1nc(N2CCOCC2)nc(N2CCN(C(=O)[C@H](Cc3cc4ccccc4[nH]3)n3cc([C@@H](N)Cc4ccc(O)cc4)nn3)CC2)n1	123.0	8.6	109.0	-2.6	20.6	14.0
O=C(N/N=C/c1ccc(N2CCCCC2)o1)c1ccccc1[N+](=O)[O-]	94.0	-10.8	92.0	-7.8	15.2	-2.0
COc1ccc(C2NC(=O)N(C)C3=C2C(=O)CC(C)(C)C3)cc1OC (stereo unspecified)	101.0	1.2	104.0	6.4	6.5	-2.0
